# Laboratory results published in PubChem BioAssay AID2283125 (EPA ToxCast).
# Results filed as inconclusive are left out. Calls of active or inactive are those of the source. The calls were made as follows: active = hit-call score of the fitted dose curve at least 0.9, where 1 is the maximum; inconclusive = response in the unintended direction; inactive = score below 0.9.
# Biological target: Tyrosine-protein kinase ABL1 (Homo sapiens) (UniProt P00519)
# Experiment: NVS_ENZ_hAbl: NovaScreen (NVS) Enzymatic Assay for human ABL proto-oncogene 1, non-receptor tyrosine kinase
# Experimental: NVS_ENZ_hAbl is a biochemical, single-readout assay that uses extracted gene-proteins in a cell-free assay. Measurements were taken 1 hour after chemical dosing in a 96-well plate.NVS_ENZ_hAbl is one of one assay component(s) measured or calculated from the NVS_ENZ_hAbl assay. It is designed to make measurements of enzyme activity, a form of enzyme reporter, as detected with fluorescence intensity signals by Fluorescence and electrophoretic mobility shift technology.Data from the assay component NVS_ENZ_hAbl was analyzed into 1 assay endpoint. This assay endpoint, NVS_ENZ_hAbl, was analyzed in the positive analysis fitting direction relative to DMSO as the negative control and baseline of activity. Using a type of enzyme reporter, loss-of-signal activity can be used to understand changes in the enzymatic activity as they relate to the gene ABL1. Furthermore, this assay endpoint can be referred to as a primary readout, because this assay has produced multiple assay endpoints where this one serves a enzymatic activity function. To generalize the intended target to other relatable targets, this assay endpoint is annotated to the kinase intended target family, where the subfamily is non-receptor tyrosine kinase.
# Binding assays used specific radioligands (tritiated, iodinated) with non-radioactive competitive displacement ligands in agonist or antagonist protocols (as indicated) and various reference compounds and inhibitors to titrate specific binding to receptors and transporters. Most enzyme assays (CYPs, kinases, phosphatases, proteases, HDACs) used recombinant protein and specific substrates (fluorescence mostly, some colorimetric and radioactive) and inhibitors, followed by a biochemical separation of substrate and product. All assays for the biochemical HTS were initially run in duplicate at a single concentration (10 uM for CYP450 assays and 25 uM for all others). Assay-chemical combinations meeting a pre-defined threshold (e.g., 30% inhibition and other criteria defined below) were then run in singleton concentration-response format with maximum concentration of 20 uM for CYPs and 50 uM for all others. Each assay was run with positive and negative controls, and concurrent controls on every plate. The follow-up (secondary) screen tested active chemical-pairs in concentration series, as well as a few additional assays not tested in the primary screen, some selected negative inactives, and several cases re-run in the concentration series for confirmatory purposes.
# Chain of Tyrosine-protein kinase ABL1 (Homo sapiens) (P00519 whole entry, looked up): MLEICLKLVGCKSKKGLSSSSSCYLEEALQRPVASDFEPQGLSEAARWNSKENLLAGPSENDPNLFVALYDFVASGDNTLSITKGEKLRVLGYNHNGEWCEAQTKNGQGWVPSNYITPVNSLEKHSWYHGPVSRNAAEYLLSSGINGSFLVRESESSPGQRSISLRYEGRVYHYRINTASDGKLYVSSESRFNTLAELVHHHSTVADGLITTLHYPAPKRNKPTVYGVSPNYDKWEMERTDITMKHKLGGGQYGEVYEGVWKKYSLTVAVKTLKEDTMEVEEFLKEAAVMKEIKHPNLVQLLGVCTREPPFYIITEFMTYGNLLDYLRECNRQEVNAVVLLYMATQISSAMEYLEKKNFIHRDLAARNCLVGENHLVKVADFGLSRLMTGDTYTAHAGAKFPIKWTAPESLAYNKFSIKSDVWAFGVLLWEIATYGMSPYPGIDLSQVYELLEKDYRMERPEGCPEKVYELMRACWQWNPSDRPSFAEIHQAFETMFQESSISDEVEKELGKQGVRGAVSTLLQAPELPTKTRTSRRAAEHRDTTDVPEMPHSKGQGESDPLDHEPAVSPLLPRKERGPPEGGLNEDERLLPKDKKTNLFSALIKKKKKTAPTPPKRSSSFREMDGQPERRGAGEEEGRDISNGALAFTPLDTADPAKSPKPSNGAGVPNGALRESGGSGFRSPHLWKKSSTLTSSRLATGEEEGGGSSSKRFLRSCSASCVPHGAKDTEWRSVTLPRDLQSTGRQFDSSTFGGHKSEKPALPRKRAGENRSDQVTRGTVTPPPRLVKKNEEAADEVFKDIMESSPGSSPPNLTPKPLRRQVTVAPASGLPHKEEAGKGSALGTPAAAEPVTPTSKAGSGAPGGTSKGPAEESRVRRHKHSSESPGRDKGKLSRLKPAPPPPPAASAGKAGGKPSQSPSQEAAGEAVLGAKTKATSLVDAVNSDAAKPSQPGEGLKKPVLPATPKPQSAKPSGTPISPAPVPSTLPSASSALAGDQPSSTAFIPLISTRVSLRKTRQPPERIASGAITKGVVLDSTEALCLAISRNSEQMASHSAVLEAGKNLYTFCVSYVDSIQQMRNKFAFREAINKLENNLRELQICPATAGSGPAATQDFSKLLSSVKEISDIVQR
row,Compound,outcome
1,N#Cc1c(Cl)c(Cl)c(Cl)c(C#N)c1Cl,inactive
2,O=C(Nc1ccccc1)Nc1cnns1,inactive
3,O=C(Nc1ccccc1)Nc1ccnc(Cl)c1,inactive
4,CCNc1nc(Cl)nc(NCC)n1,inactive
5,O=C(O)C(F)(F)C(F)(F)C(F)(F)C(F)(F)C(F)(F)C(F)(F)C(F)(F)F,inactive
6,CCCC(=NOCC)C1=C(O)CC(CC(C)SCC)CC1=O (stereo not drawn),inactive
7,CCCCNC(=O)n1c(NC(=O)OC)nc2ccccc21,inactive
8,O=S(=O)(O)C(F)(F)C(F)(F)C(F)(F)C(F)(F)C(F)(F)C(F)(F)C(F)(F)C(F)(F)F,inactive
